Measurements from PubChem BioAssay (Tox21).
Records with an inconclusive call do not appear. Calls of active or inactive are those of the source. Unless noted, calls come from the whole dose curve; as a rule, active = well fitted curve in the direction sought with a large enough effect in the repeat runs; inconclusive = weak or mixed curves; inactive = no such curve, though single readings can be large; an effect the other way counts as inactive or inconclusive.

Key:
[1] = molecular target: Retinoic acid receptor RXR-alpha (Homo sapiens) (UniProt P19793); assay: qHTS assay to identify small molecule agonists of the RXR signaling pathway (AID 1159527; calls by dose curve; note: nearly all actives have a fitted effect of over 35% in size)
Outline: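 Agonist-mode beta-lactamase reporter assay: HEK 293T RXR-alpha-UAS-bla cells treated 16 hr at 37 C with compounds, 9-cis retinoic acid as positive control. LiveBLAzer FRET substrate, 405 nm excitation, 460/530 nm emission.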

[2] = qHTS assay to identify small molecule agonists of the RXR signaling pathway - cell viability counter screen (AID 1159529); note: series mostly up to about 77 µM; nearly all actives have a fitted effect of over 50% in size
Outline: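 CellTiter-Glo luminescence gave viability in the wells also read for beta-lactamase. Cells (RXR-alpha-UAS-bla HEK 293T, 2% charcoal-stripped FBS medium) had 5 hr plating, then 16 hr compound exposure at 37 C; tetraoctyl ammonium bromide served as positive control.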

[3] = qHTS assay to identify small molecule antagonists of the retinoid acid receptor (RAR) signaling pathway - cell viability counter screen (AID 1159551); note: nearly all actives have a fitted effect of over 35% in size
Outline: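 Following overnight attachment, C3RL4 reporter cells received DMSO-dissolved compounds and then retinol (1 uM final). Six hours later at 37 C, ATP content was measured by CellTiter-Glo luminescence.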

[4] = qHTS assay to identify small molecule antagonists of the retinoic acid receptor (RAR) signaling pathway (AID 1159552; note: nearly all actives have a fitted effect of over 50% in size)
Outline: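 Luminescent RARE reporter read-out in C3RL4 cells: 6 hr co-treatment at 37 C of test compounds with retinol at 1 uM final. Cells plated overnight beforehand; luciferase reagent incubated 30 min at room temperature before reading.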

[5] = qHTS assay to identify small molecule agonists of the retinoic acid receptor (RAR) signaling pathway (AID 1159553); note: potency is the fitted concentration of half-maximal effect
Outline: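 Cell line C3RL4, RARE luciferase reporter. Treatment: compounds in DMSO, 6 hr, 37 C, 5% CO2, after overnight plating. Detection: luminescence, 30 min RT after reagent.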

[6] = qHTS assay to identify small molecule antagonists of the estrogen related receptor (ERR) signaling pathway from Tox21 library - cell viability counter screen (AID 1224834); note: nearly all actives have a fitted effect of over 30% in size
Outline: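 Viability readout (CellTiter-Fluor fluorescence, 30 min at 37 C) multiplexed with the ERR assay; cells treated 17.5 h at 37 C with compounds delivered in DMSO.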

[7] = molecular target: Luciferin 4-monooxygenase (Photinus pyralis) (UniProt P08659); assay: qHTS assay to identify small molecule inhibitors of firefly luciferase (AID 1224835); note: nearly all actives have a fitted effect of over 25% in size; note: potency is the fitted concentration of half-maximal effect
Outline: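 Quantitative HTS format; KM concentrations of both substrates. Purified P. pyralis FLuc activity quantified from luminescence images.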

[8] = qHTS assay to identify small molecule agonists of the constitutive androstane receptor (CAR) signaling pathway - cell viability counter screen (AID 1224836); note: series mostly up to about 92 µM; nearly all actives have a fitted effect of over 45% in size
Outline: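 Cell viability multiplexed with the CAR agonist screen: CellTiter-Fluor fluorescence after 23 hr at 37 C. HepG2-CYP2B6-hCAR cells got compounds at 15 concentrations with PK11195 at 0.75 uM final.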

[9] = qHTS assay to identify small molecule antagonists of the constitutive androstane receptor (CAR) signaling pathway - cell viability counter screen (AID 1224837); note: series mostly up to about 92 µM; nearly all actives have a fitted effect of over 45% in size
Outline: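 Fluorescence from CellTiter-Fluor served as the viability signal. Human hepatoma HepG2 cells stably bearing hCAR and CYP2B6-2.2kb received compound plus CITCO (50 nM final) for 23 hr.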

[10] = qHTS assay to identify small molecule antagonists of the estrogen related receptor signaling pathway with the pleiotropic PPARgamma coactivator (PGC) from Tox21 10K library - cell viability counter screen (AID 1224840; active = well fitted cell-killing curve with a large enough effect in the repeat runs, not every such curve was filed as active; note: nearly all actives have a fitted effect of over 40% in size)
Outline: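 Compounds in DMSO, alongside positive and negative controls, were pinned onto PGC/ERR cells (2,000 per well). Exposure lasted 17.5 hours at 37 C, followed by a 30-minute CellTiter-Fluor incubation and fluorescence reading.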

[11] = molecular target: Thyrotropin receptor (Homo sapiens) (UniProt P16473); assay: qHTS assay to identify small molecule agonists of the thyroid stimulating hormone receptor (TSHR) signaling pathway (AID 1224843; calls by dose curve; note: nearly all actives have a fitted effect of over 45% in size)
Outline: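 Cell line HEK293 with TSHR; density 800/well. Exposure 30 min RT. Readout HTRF cAMP (cAMP-d2/anti-cAMP-cryptate), 1 h RT before reading.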

[12] = qHTS assay to identify small molecule agonists of the hypoxia (HIF-1) signaling pathway - cell viability counter screen (AID 1224844; calls by dose curve; note: nearly all actives have a fitted effect of over 50% in size)
Outline: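 Luminescent ATP content (CellTiter-Glo, 30 min, room temperature) served as the viability measure in HRE-bla ME-180 cells exposed to compounds for 17 hrs in low-serum medium (0.5% dialyzed FBS).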

[13] = qHTS assay to identify small molecule agonists of H2AX (AID 1224845; active = well fitted activation curve with a large enough effect in the signal ratio in the repeat runs, not every such curve was filed as active; the % refers to the signal ratio)
Outline: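 Wild-type CHO-K1 cells plated overnight, then exposed 3 hr at 37C to compounds at 15 concentrations (0.76% DMSO). Lysed, then HTRF anti-pH2AX(S139)-cryptate/anti-H2AX-d2 detection after 24 hr at room temperature; emissions 665 and 620 nm.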

[14] = qHTS assay to identify small molecule agonists of the hypoxia (HIF-1) signaling pathway (AID 1224846; active = well fitted activation curve with a large enough effect in the signal ratio in the repeat runs, not every such curve was filed as active; the % refers to the signal ratio)
Outline: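 Measured by blue/green FRET after loading CCF4-AM: beta-lactamase expressed from a hypoxia response element in ME-180 cells. Test agents were delivered in DMSO and left 17 hrs; cells had been plated 5 hrs earlier in low-serum (0.5% dialyzed FBS) medium.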

[15] = molecular target: Nuclear receptor subfamily 1 group I member 3 (Homo sapiens) (UniProt Q14994); assay: qHTS assay to identify small molecule antagonists of the constitutive androstane receptor (CAR) signaling pathway (AID 1224838);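 note: HepG2 cells stably expressing hCAR with CYP2B6 luciferase reporter stimulated by CITCO; nearly all actives have a fitted effect of over 40% in size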
Outline: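 Quantitative HTS in double-stable HepG2-CYP2B6-hCAR cells. After 4 h plating, cells get compound (15 concentrations) and CITCO at 50 nM final, incubate 24 h at 37 C, then ONE-Glo luminescence is read.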

[16] = molecular target: Nuclear receptor subfamily 1 group I member 3 (Homo sapiens) (UniProt Q14994); assay: qHTS assay to identify small molecule agonists of the constitutive androstane receptor (CAR) signaling pathway (AID 1224839);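 note: HepG2 cells stably carrying human CAR and a CYP2B6 luciferase reporter; series mostly up to about 92 µM; nearly all actives have a fitted effect of over 15% in size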
Outline: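 Luminescent ONE-Glo read-out after 24 hr, 37 C exposure of double-stable HepG2-CYP2B6-hCAR reporter cells to a 15-point compound series, in the presence of 0.75 uM PK11195 (final).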

[17] = qHTS assay to identify small molecule agonists of H2AX - cell viability counter screen (AID 1224847; calls by dose curve; note: top concentration of the series differs between compounds; nearly all actives have a fitted effect of over 30% in size)
Outline: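 Counter-screen for viability: CellTiter-Glo ATP luminescence read after 3 h compound treatment (15-point titration, 0.76% DMSO final) of CHO-K1 cells at 37C, with 30 min room-temperature reagent incubation.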

[18] = qHTS assay to identify small molecule antagonists of the estrogen related receptor (ERR) signaling pathway from Tox21 library (AID 1224848); note: nearly all actives have a fitted effect of over 50% in size
Outline: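 Screening used an ERR reporter line supplied by NTP, exposed for 18 h at 37 C to library compounds delivered in DMSO. Signal was luciferase luminescence developed with ONE-Glo at room temperature for 30 min.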
% is set by controls: 0 for no effect and ±100 for the full control effect.

Luciferin 4-monooxygenase (Photinus pyralis), sequence (P08659 whole entry, looked up): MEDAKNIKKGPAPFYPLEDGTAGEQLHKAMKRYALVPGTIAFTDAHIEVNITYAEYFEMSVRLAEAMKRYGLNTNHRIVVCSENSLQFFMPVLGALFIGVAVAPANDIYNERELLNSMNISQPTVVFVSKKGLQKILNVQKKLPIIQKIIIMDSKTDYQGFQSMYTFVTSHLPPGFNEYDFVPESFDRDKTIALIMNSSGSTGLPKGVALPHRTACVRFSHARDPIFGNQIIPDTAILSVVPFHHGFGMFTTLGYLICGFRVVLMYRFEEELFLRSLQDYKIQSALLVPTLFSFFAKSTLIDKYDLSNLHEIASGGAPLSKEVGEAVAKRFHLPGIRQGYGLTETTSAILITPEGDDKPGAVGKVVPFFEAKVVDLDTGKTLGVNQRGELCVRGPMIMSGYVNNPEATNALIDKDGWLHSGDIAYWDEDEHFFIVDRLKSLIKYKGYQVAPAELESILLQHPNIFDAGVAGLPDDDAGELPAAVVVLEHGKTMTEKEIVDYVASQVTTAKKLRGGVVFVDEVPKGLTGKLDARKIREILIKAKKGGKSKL
Nuclear receptor subfamily 1 group I member 3 (Homo sapiens), sequence (Q14994 whole entry, looked up): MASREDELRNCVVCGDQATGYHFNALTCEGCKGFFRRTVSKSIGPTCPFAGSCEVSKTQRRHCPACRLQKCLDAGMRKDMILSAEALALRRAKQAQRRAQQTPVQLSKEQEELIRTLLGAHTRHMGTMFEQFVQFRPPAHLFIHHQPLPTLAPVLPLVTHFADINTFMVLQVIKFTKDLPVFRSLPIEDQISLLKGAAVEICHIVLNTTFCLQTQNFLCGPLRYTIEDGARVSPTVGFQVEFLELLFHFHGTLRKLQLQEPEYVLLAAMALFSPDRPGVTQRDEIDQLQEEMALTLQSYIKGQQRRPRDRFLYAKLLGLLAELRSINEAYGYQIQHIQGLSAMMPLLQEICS
Retinoic acid receptor RXR-alpha (Homo sapiens), sequence (P19793 whole entry, looked up): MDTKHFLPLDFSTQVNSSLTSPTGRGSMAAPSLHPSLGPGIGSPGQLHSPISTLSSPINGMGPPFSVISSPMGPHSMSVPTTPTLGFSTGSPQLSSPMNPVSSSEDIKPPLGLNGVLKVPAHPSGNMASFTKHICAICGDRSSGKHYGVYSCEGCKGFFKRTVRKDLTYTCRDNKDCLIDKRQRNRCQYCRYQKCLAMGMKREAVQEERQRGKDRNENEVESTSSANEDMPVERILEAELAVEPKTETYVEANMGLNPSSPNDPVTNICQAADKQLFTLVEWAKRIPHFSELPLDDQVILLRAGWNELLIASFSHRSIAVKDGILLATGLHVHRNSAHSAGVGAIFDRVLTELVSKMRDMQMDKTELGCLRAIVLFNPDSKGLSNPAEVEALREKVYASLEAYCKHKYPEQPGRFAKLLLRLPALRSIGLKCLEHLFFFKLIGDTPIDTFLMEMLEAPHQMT
Thyrotropin receptor (Homo sapiens), sequence (P16473 whole entry, looked up): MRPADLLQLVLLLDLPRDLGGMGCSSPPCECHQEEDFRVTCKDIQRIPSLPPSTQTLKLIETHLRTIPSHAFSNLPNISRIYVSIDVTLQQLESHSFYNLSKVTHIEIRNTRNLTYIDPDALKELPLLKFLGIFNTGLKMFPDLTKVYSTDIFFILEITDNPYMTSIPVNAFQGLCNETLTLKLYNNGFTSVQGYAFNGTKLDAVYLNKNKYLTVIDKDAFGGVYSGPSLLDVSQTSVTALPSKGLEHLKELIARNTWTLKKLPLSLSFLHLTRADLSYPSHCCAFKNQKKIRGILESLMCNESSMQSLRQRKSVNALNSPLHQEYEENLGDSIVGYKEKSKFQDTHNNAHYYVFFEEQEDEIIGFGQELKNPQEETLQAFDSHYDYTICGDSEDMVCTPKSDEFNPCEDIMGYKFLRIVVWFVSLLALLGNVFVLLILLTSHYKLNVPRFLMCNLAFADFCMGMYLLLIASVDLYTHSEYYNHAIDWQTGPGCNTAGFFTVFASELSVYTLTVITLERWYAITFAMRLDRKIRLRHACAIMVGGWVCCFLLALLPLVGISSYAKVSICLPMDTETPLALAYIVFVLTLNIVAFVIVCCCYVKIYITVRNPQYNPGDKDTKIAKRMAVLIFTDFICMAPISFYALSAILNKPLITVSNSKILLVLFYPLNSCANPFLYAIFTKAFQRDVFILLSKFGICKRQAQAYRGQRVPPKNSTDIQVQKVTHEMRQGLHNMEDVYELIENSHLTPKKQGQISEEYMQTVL

CC1CC(=O)CC(C)(C)C1 (stereo unspecified)
inactive: Potency [1] | outcome [2] | outcome [3] | outcome [4] | Potency [5] | outcome [6] | Potency [7] | outcome [8] | outcome [9] | outcome [10] | outcome [11] | outcome [12] | outcome [13] | outcome [14]

CC1OCCC1=O (stereo unspecified)
inactive: Potency [1] | outcome [2] | outcome [3] | outcome [4] | Potency [5] | outcome [6] | outcome [8] | outcome [9] | Potency [15] | Potency [16] | outcome [10] | outcome [11] | outcome [12] | outcome [13] | outcome [14] | outcome [17]

CC(=O)Nc1ccc(OC(=O)c2ccccc2OC(C)=O)cc1
inactive: Potency [1] | outcome [2] | outcome [3] | outcome [4] | outcome [6] | outcome [8] | outcome [9] | Potency [15] | Potency [16] | outcome [10] | outcome [11] | outcome [12] | outcome [13] | outcome [14] | outcome [17]
active: Potency [5] 23.7 µM

CC(=O)CCC1=C(C)CCCC1(C)C
inactive: Potency [1] | outcome [2] | outcome [3] | outcome [4] | Potency [5] | outcome [6] | outcome [8] | outcome [9] | Potency [15] | Potency [16] | outcome [10] | outcome [11] | outcome [12] | outcome [13] | outcome [17]

C/C(CC(C)C)=N\O
inactive: Potency [1] | outcome [2] | outcome [3] | outcome [4] | Potency [5] | outcome [6] | outcome [8] | outcome [9] | Potency [15] | Potency [16] | outcome [10] | outcome [11] | outcome [12] | outcome [14] | outcome [17]

C[C@H]1[C@@H](c2ccccc2)NC(=O)N1C
inactive: Potency [1] | outcome [2] | outcome [3] | outcome [4] | Potency [5] | outcome [6] | Potency [7] | outcome [8] | outcome [9] | Potency [16] | outcome [10] | outcome [11] | outcome [13] | outcome [14]

O=C[O][Al]([O]C=O)[O]C=O
inactive: Potency [1] | outcome [2] | outcome [3] | outcome [4] | Potency [5] | outcome [6] | outcome [8] | outcome [9] | Potency [16] | outcome [10] | outcome [11] | outcome [12] | outcome [14] | outcome [17]
active: Potency [7] 63.3 µM

CN1C[C@@H]2C[C@H]1CN2c1cc2c(cc1F)c(=O)c(C(=O)O)cn2C1CC1
inactive: activation [1] 12.3% [at 15.8 µM] | activity change, negative = cytotoxicity [2] 0.369% [at 15.8 µM] | activity change, negative = cytotoxicity [3] -0.0754% [at 19 µM] | activity, negative = inhibition [4] 0.455% [at 19 µM] | Potency [5] | viability change, negative = cytotoxic [6] 5.48% [at 19 µM] | viability change, negative = cytotoxic [8] -2.13% [at 19 µM] | activity change, negative = cytotoxicity [9] -13.4% [at 19 µM] | activity, negative = inhibition [15] -6.55% [at 19 µM] | activation [16] -4.55% [at 19 µM] | viability change, negative = cytotoxic [10] 6.5% [at 19 µM] | activation [11] 1.11% [at 19 µM] | activity change, negative = cytotoxicity [12] 12.6% [at 15.8 µM] | activity change, negative = cytotoxicity [17] 4.25% [at 31.6 µM]

N#Cc1ccccc1O
inactive: Potency [1] | outcome [2] | outcome [3] | outcome [4] | Potency [5] | outcome [6] | outcome [8] | outcome [9] | Potency [15] | Potency [16] | outcome [10] | outcome [11] | outcome [12] | outcome [13]

CC(C)NC(=O)c1ccc(C=O)cc1
active: Potency [5] 26.6 µM
inactive: Potency [1] | outcome [2] | outcome [3] | outcome [4] | outcome [6] | outcome [8] | outcome [9] | Potency [16] | outcome [10] | outcome [11] | outcome [12] | outcome [13] | outcome [17]

CCCCCCCCCCCCCCCCCC#N
inactive: Potency [1] | outcome [2] | outcome [3] | outcome [4] | Potency [5] | outcome [6] | Potency [7] | outcome [8] | outcome [9] | Potency [16] | outcome [10] | outcome [11] | outcome [13] | outcome [14] | outcome [17]

CCO
inactive: Potency [1] | outcome [2] | outcome [3] | outcome [4] | Potency [5] | outcome [6] | outcome [8] | outcome [9] | Potency [15] | Potency [16] | outcome [10] | outcome [11] | outcome [12] | outcome [13] | outcome [14] | outcome [17]

COc1ccc(CCO)cc1
inactive: Potency [1] | outcome [2] | outcome [3] | outcome [4] | Potency [5] | outcome [6] | outcome [8] | outcome [9] | Potency [15] | Potency [16] | outcome [10] | outcome [11] | outcome [12] | outcome [14]

Fc1ccccc1
inactive: Potency [1] | outcome [2] | outcome [3] | outcome [4] | Potency [5] | outcome [6] | Potency [7] | outcome [8] | outcome [9] | Potency [16] | outcome [10] | outcome [11] | outcome [12] | outcome [14] | outcome [17] | Potency [18]

OC[C@H]1O[C@@H](O[C@@H]2[C@@H](CO)O[C@](O)(CO)[C@H]2O)[C@H](O)[C@@H](O)[C@H]1O
inactive: Potency [1] | outcome [2] | outcome [3] | outcome [4] | Potency [5] | outcome [6] | outcome [8] | outcome [9] | Potency [15] | Potency [16] | outcome [10] | outcome [11] | outcome [12] | outcome [13] | outcome [14] | outcome [17]

CCCC(CC)c1ccccc1 (stereo unspecified)
inactive: Potency [1] | outcome [2] | outcome [3] | outcome [4] | Potency [5] | outcome [6] | outcome [8] | outcome [9] | Potency [15] | Potency [16] | outcome [10] | outcome [11] | outcome [12] | outcome [13] | outcome [14] | outcome [17]

CC(C)=CCC/C(C)=C/COC=O
inactive: Potency [1] | outcome [2] | outcome [3] | outcome [4] | Potency [5] | outcome [6] | outcome [8] | outcome [9] | Potency [15] | Potency [16] | outcome [10] | outcome [11] | outcome [12] | outcome [13] | outcome [14] | outcome [17]
